Compound activity deposited in PubChem BioAssay by several laboratories.
A selection: hits, their analogues and other compounds. The true share with any hit is near 1.6%.
PTPN22 act: LYP (human) phosphatase activation | 96,000 tested, 0.11% active | AID 697 | activation, % at 2 µM | recombinant LYP, DiFMUP fluorescence; 0 = plate median, 100 = signal doubled;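 active = activation at 2 µM above a set limit, the mean plus 5 SD, cut at about 37% in these data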
sEH act: activators of human soluble epoxide hydrolase; P34913; purified human sEH enzymatic activity, activator screen; activation, % at 2 µM; 91,000 tested, 0.04% active; in the data active = activation above about 37%
Target sequence (P34913 whole entry, looked up): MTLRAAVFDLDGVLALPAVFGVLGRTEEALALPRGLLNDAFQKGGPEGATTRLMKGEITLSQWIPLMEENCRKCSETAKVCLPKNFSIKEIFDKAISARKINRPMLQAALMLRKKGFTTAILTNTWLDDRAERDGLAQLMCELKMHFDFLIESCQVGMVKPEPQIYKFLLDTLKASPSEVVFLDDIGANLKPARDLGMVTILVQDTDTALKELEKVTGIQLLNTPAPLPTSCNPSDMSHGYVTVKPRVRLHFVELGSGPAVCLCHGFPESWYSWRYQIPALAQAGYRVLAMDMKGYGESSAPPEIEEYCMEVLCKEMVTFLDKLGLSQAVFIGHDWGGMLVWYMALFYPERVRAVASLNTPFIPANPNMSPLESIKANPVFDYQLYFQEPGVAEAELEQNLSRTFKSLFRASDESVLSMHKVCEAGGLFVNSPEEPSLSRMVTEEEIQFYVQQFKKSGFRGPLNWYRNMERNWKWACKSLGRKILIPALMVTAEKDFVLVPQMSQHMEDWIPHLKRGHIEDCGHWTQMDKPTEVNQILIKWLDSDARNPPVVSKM
PTPN22 inh 2: inhibitors of human LYP (PTPN22) phosphatase. 96,000 tested, 0.21% active. recombinant LYP catalytic domain, DiFMUP fluorescence. AID 640. inhibition, % at 2 µM. Q9Y2R2;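 active = inhibition at 2 µM at or above a set limit, the screen mean plus 3 SD, cut at about 24% in these data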;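 also: 0% = DMSO with enzyme and 100% = enzyme fully blocked by orthovanadate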
PLAP act: human PLAP activation; P05187; purified PLAP enzyme, luminescent substrate read-out; active compounds read high; activation fold at 20 µM; 96,000 tested, 1.2% active; in the data active = activation fold above about 2
sEH inhibitor: blocks human soluble epoxide hydrolase activity; inhibition, % at 2 µM; recombinant human sEH enzymatic activity assay; AID 707; P34913; 91,000 tested, 0.34% active; in the data active = inhibition above about 80%
EphB4 antag: antagonists of human EphB4-ephrin-B2 interaction | 97,000 tested, 0.15% active | EphB4 LBD / TNYL-RAW-Alexa532 peptide, fluorescence polarization | inhibition, % at 7 µM | P54760;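 active = inhibition above the screen-wide mean inhibition plus 3 SD, cut at about 15% in these data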;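 also: 0% = DMSO wells and 100% = excess unlabeled TNYL-RAW peptide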
Starred values were filed as active, the others as inactive; · = no result shown.

SMILES	PTPN22 act	sEH act	PTPN22 inh 2	PLAP act	sEH inhibitor	EphB4 antag
N#CC1=C(N)Oc2n[nH]c(-c3ccccc3)c2C1c1ccncc1 (stereo unspecified)	-5	-10	4	1.6	8	3
CCOC(=O)c1ccc(N2C(=O)CC(N(Cc3ccc4c(c3)OCO4)C(=O)Nc3ccccc3)C2=O)cc1 (stereo unspecified)	-10	0	12	2*	0	-3
COc1cccc(/C=N/NC(=O)c2ccc(-c3ccccc3)cc2)c1O	-27	2	28*	2.1*	-2	3
CC(=O)C1=C(C)NC(SCC(=O)c2ccc(-c3ccccc3)cc2)=C(C#N)C1c1cccnc1 (stereo unspecified)	7	-47	-7	1.2	47	-5
CCOc1ccc(-c2nc(CSc3nnc(C)s3)cs2)cc1OC	1	-8	0	2.1*	6	4
COc1ccc(CNc2nc(NCc3ccc(OC)c(OC)c3)n(C(=O)c3cccs3)n2)cc1OC	0	6	-1	1	-6	0
C/C(=N\NC(=O)c1c[nH]c2ccccc12)c1ccc(C)o1	-14	-16	15	2.6*	15	8
Cc1oc(-c2ccccc2F)nc1CN1CCC(C(=O)NCc2cccnc2)CC1	-4	-9	2	1.4	10	0
CCCCOc1ccc(CNC(=S)N/N=C/c2ccc(OC)c(OC)c2)cc1	-7	-6	9	1.7	8	3
COc1cccc(N2CCN(CC(=O)NCc3cccs3)CC2)c1	11	12	-15	1.3	-8	10
CCCN(CCC)CCCNC(=O)C1c2cc(OC)c(OC)cc2C(=O)N(C)C1c1cccs1 (stereo unspecified)	8	-5	-8	2*	1	-2
COc1ccccc1-c1cnnc(N/N=C/c2ccc(-c3cccc(Br)c3)o2)n1	-31	-3	31*	·	6	4
C=CCc1cccc2cc(C(=O)N(CC)CC)c(=O)oc12	-5	-6	3	1.1	7	-2
Cc1c(NC(=O)COC(=O)C(c2ccc(Cl)cc2)C(C)C)c(=O)n(-c2ccccc2)n1C (stereo unspecified)	4	24	-7	1.7	-22	17*
O=C(NCc1cccnc1)c1ccc2c(c1)OCO2	11	1	-12	1	2	-2
COc1ccccc1C1CC(c2c(-c3ccccc3)c3cc(Cl)ccc3[nH]c2=O)=NN1S(C)(=O)=O (stereo unspecified)	-12	-1	14	1.4	2	17*
O=C(OCC(=O)c1cccs1)c1ccccc1	·	·	·	0.9	·	·
CCc1ccc(NC(=O)CSc2nnc(SCC(=O)Nc3ccc(CC)cc3)n2N)cc1	8	-4	-6	0.8	2	-6
Cc1c(NC(=O)CSc2nc3ccc(Cl)cc3[nH]2)c(=O)n(-c2ccccc2)n1C	3	15	-2	2*	-16	3
CCN(CC)CCn1nc(C)nc1-c1ccccc1O	-4	6	2	2.3*	-5	-2
C=CCNC(=O)C1CCN(c2nc(C)cc(-c3ccccc3)n2)CC1	-7	-11	7	1.5	14	2
Cc1ccc(CSc2nc3ccncc3[nH]2)cc1	-2	4	-2	2.7*	-6	8
COc1ccc(C(=O)N2CCN(S(=O)(=O)c3cc(Cl)ccc3OC)CC2)cc1	-2	-2	6	0.8	2	3
CCCCc1ccc(NC(=O)CSCc2cc(=O)[nH][nH]2)cc1	-10	-4	12	2.3*	1	-4
O=C(CN1CCN(Cc2ccccc2F)C1=O)NCCc1ccc(Cl)cc1	1	-5	-2	1.4	3	6
SMILES	PTPN22 act	sEH act	PTPN22 inh 2	PLAP act	sEH inhibitor	EphB4 antag
CCN(CC)S(=O)(=O)c1cccc(-c2nnc(SC(C)C(=O)NCCC3=CCCCC3)o2)c1 (stereo unspecified)	-5	-84	3	·	85*	-5
O=C(Nc1cccc2ccccc12)N1CCOCC1	3	8	-8	0.8	-7	-2
CCC(=O)Nc1nc2ccccc2n1CCN1CCOCC1	5	4	-7	1.3	-3	-3
COc1ccc2[nH]c(=O)c(CN(Cc3ccccc3)Cc3nnnn3CC3CCCO3)cc2c1 (stereo unspecified)	4	·	-7	1.4	·	16*
CCn1c(C(=O)N2CCCC(C(=O)NCCCc3ccccc3)C2)cc2sccc21 (stereo unspecified)	-3	-94	6	·	94*	2
Cc1ccc(S(=O)(=O)N(C)c2ccc(C(=O)N3CCCCC3)cc2)cc1	2	-12	1	2.1*	12	-8
Cc1c(NC(=O)CSc2nc3ccccc3[nH]2)c(=O)n(-c2ccccc2)n1C	-6	12	4	2.2*	-15	-2
O=C(CSc1nc(-c2ccccc2)c(-c2ccccc2)[nH]1)NCCN1C(=O)CSC1=O	0	1	3	1.5	0	-3
COC(=O)c1ccc(NC(=O)CN2CCN(c3ccc(Cl)cc3)CC2)cc1	·	·	·	1.1	·	·
O=C(O)CCC(=O)N1CCN(c2nc(-c3ccccc3Cl)c3cc(Br)ccc3n2)CC1	-1	16	6	1.5	-16	16*
O=C(O)CCCN1C(=O)/C(=C/c2ccc(-c3nc4ccccc4s3)o2)SC1=S	-38	-5	41*	1	5	-5
Cc1cc(C)cc(OCC(=O)Nc2nonc2NC(=O)COc2cc(C)cc(C)c2)c1	-16	-6	19	2.3*	8	1
CCC(C)c1ccc(NC(=O)C2CCN(c3ncccn3)CC2)cc1 (stereo unspecified)	-4	-99	5	·	99*	1
Cc1cc(C)cc(NC2=NC3(CCCCC3)N=C(N)N2)c1	5	3	-6	2.7*	-5	-4
Cc1nc(NC(=O)c2cc3c(C)nn(-c4ccccc4)c3s2)sc1C(=O)Nc1ccccc1	-1	2	1	2.3*	-3	5
Cc1c(NC(=O)CSc2nc3ccccc3n2C)c(=O)n(-c2ccccc2)n1C	-5	-8	3	1.2	9	-3
CCOC(=O)c1ccc(-n2[nH]c(-c3ccccc3)cc2=O)cc1	-10	6	9	1.2	-5	5
COc1ccc(/C(N)=N/OC(=O)CSc2ccccc2)cc1OC	-3	10	5	1	-10	7
C=CCn1c(NCCc2ccccc2)nc2c1c(=O)n(C)c(=O)n2C	-12	0	14	1.1	-2	16*
COC(=O)c1ccc(Sc2ccccc2NS(=O)(=O)c2ccc(OC)cc2)nc1	1	-6	1	1.2	8	-10
CCOC(=O)c1c(NC(=O)C(C)N2CCN(C(=O)c3ccco3)CC2)sc2c1CCCC2 (stereo unspecified)	-6	1	5	1.9	-3	5
